Most compounds without a hit are left out; they make up all but 12% or so of the library.
DAT uptake mod: changed human dopamine transporter uptake under cocaine IC80; Q01959; LLC-PK1 hDAT cells, [14C]-dopamine uptake with cocaine IC80; actives deviate in either direction; B-score at 10 µM; 110,000 tested, 1.3% active; AID 449768;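 active means Z score or B-score, a plate-position-corrected score, falls beyond the plate's 99.7% confidence bounds, in either direction; inactive means both scores lie inside the 99.7% bounds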;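 further: scored against the spread of the other compound wells on the same plate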
PLAP activator: activators of human placental alkaline phosphatase. 96,000 tested, 1.2% active. purified PLAP enzyme, luminescent substrate read-out; hits give high values. activation fold at 20 µM. P05187; in the data active means activation fold above about 2
Target sequence (P05187 whole entry, looked up): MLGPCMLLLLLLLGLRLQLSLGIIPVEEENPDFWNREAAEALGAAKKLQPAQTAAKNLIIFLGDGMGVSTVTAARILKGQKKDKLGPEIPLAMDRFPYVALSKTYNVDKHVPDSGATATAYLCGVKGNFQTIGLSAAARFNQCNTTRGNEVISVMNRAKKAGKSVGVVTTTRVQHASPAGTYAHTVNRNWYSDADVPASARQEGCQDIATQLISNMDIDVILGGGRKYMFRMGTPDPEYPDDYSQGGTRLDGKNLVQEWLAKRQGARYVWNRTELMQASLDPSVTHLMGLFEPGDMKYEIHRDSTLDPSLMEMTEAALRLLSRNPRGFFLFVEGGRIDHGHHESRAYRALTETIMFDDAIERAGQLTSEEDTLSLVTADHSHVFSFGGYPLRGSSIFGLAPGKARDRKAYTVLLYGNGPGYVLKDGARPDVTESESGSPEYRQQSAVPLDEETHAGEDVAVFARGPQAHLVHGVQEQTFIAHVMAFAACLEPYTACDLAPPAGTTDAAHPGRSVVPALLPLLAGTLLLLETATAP
PostGolgi yeast: growth inhibition of a yeast mutant, post-Golgi transport screen; 98,000 tested, 0.9% active; inhibition, % at 10 µM; post-Golgi transport phenotypic cell assay; AID 739;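 further: yeast cells grown in 1536-well plates; yeast grown about 18 h at 30C before absorbance read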
Cav3 T inh: human Cav3.2 channel inhibition, primary screen | Cav3.2-expressing cells, Fluo-4 calcium fluorescence FDSS; hits give low values | B-score at 10 µM | 100,000 tested, 4% active | AID 449739;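 active means single-dose well whose peak fluorescence ratio is a statistical outlier from its plate by either plate-standardised score or position-corrected B-score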
D1 mod: allosteric modulators of human D1 dopamine receptor. 58,000 tested, 5.9% active. P21728. AID 641. B-score at 10 µM. HEK293 D1, CRE-luciferase, dopamine EC30 potentiation; actives deviate in either direction;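 active means luminescence count or its row- and column-corrected plate score outside the 99.7% band of the plate's sample wells, on either side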
PostGolgi ctrl: yeast control strain growth, post-Golgi counter-screen; efflux-deficient yeast background strain, growth absorbance A615, 16 h; inhibition, % at 10 µM; 98,000 tested, 5% active; AID 738
* marks the source's active call; other numbers are inactive results; . = no result shown. Unless noted, no stated cut-off is given here; in the data, active means inhibition above about 30%; inactive means the rest.

SMILES	DAT uptake mod	PLAP activator	PostGolgi yeast	Cav3 T inh	D1 mod	PostGolgi ctrl
O=C(Nc1ccc2c(c1)CCC2)C1CCN(c2c3c(nc4ncnn24)CCC3)CC1	0.756	1.5	-3.1	2.82*	-1.01	1.2
CC1CC(N(C(=O)c2ccco2)c2ccccc2)c2ccccc2N1C(=O)c1ccco1 (stereo not drawn)	0.629	1.7	-1.0	-5.33*	.	14.8
c1ccc(Nc2ccccn2)cc1	-1.07	1	7.3	1.3	.	-4.5
Cc1ccc(Cn2c(Sc3nccc(C)n3)nc3c2c(=O)[nH]c(=O)n3C)cc1	-0.3	1.5	2.5	0.528	.	2.3
COc1ccc(N2C(=O)CC2(/C=C/c2ccccc2OC)C(=O)NC2CCCC2)cc1 (stereo not drawn)	0.61	.	.	-5.39*	.	.
O=C(O)CCC(=O)Nc1ccc(Br)cn1	0.632	0.9	11.7	0.652	0.282	5.0
Cc1cc(C(=O)NCc2ccco2)no1	0.0143	0.9	30.3*	0.242	.	11.2
O=C(O)CNc1nc(Cl)ccc1[N+](=O)[O-]	0.1	0.9	0.9	-0.0543	.	-3.4
O=C(CSc1ccc2nnc(-c3ccncc3)n2n1)N1CCc2ccccc21	.	1.1	.	.	-0.291	.
O=C1C2C3C=CC(C2C(=O)N1CCCO)C1C2C(=O)N(CCCO)C(=O)C2C31 (stereo not drawn)	-0.103	1.1	-10.2	0.555	.	-3.0
Nc1c(C(=O)Nc2ccccc2F)sc2nc(-c3ccco3)ccc12	0.644	1.1	1.4	-0.838	.	9.3
Cc1[nH]c(-c2ccc3c(c2)OCO3)nc1C(=O)O	0.848	0.9	-1.5	-0.395	.	30.6*
O=c1nc(-c2ccccc2)c2ccccc2[nH]1	0.476	1.1	0.2	0.0138	1.97	59.4*
CCCn1c(SCc2cc(=O)[nH]c3ccccc23)nc2c1c(=O)n(C)c(=O)n2C	-0.325	1.1	.	1.17	5.97*	.
CCOC(=O)c1sc2nc(-c3ccco3)c3c(c2c1N)CC(C)(C)OC3	1.17	1.6	.	0.97	4.04*	.
CCOc1ccc(C(O)C(CN2CCOCC2)c2ccccc2)cc1 (stereo not drawn)	-1.08	1.2	13.2	0.663	.	37.3*
CCCOC(=O)c1ccc(Oc2cn[nH]c2-c2ccc(OCC)cc2O)cc1	0.272	1.4	2.2	0.611	.	0.0
CCc1cccc(C)c1NC(=S)NCCc1c(C)[nH]c2ccc(C)cc12	1.49	.	.	-3.36*	.	.
Cn1c(=O)c2c(-c3ccncc3)c3c(nc2n(C)c1=O)-c1ccccc1C3=O	.	.	.	.	-0.0682	.
Cc1ccccc1N=C(NOCc1ccccc1)c1nonc1N	-0.597	.	10.1	-6.56*	.	36.0*
C=CCn1c(SCC(=O)c2cc(C)n(C(C)COC)c2C)nc2sc(C)c(C)c2c1=O (stereo not drawn)	-0.00363	1.7	-3.4	-2.94	2.55	27.9
COc1ccc(Cn2nnnc2CN(Cc2cc3cccc(C)c3[nH]c2=O)C2CCCC2)cc1	-0.00129	1	-3.7	-0.286	-3.33*	-3.9
CCCCOc1cccc(C(=O)Nc2ccc(N3CCN(CC)CC3)cc2)c1	0.657	1.5	3.3	-0.276	-3.55*	17.4
CC(C)CC(=O)NC(=S)Nc1ccc(NC(=O)c2cccs2)cc1	0.287	1	-5.7	-1.12	.	0.4
CCOC(=O)c1ccc(NC(=O)COc2ccc(S(=O)(=O)NC(C)(C)C)cc2)cc1	0.0547	.	.	-0.386	.	.
SMILES	DAT uptake mod	PLAP activator	PostGolgi yeast	Cav3 T inh	D1 mod	PostGolgi ctrl
CCOC(=O)C[C@H]1c2cc(F)ccc2S(=O)(=O)N1c1cccc(OC)c1	-0.0429	.	.	0.122	.	.
Cc1cccc(OCCNc2cc(N3CCOCC3)ccc2[N+](=O)[O-])c1	-0.0346	0.9	-2.8	0.0786	.	66.5*
Cc1cc(C(C)(C)C)oc1C(=O)N(CC(=O)NC1CCCC1)c1c(C)cccc1C	-0.061	1.6	-10.0	-1.59*	.	17.7
COC(=O)c1ccsc1NC(=O)c1ccc2c(c1)OCCO2	-0.415	.	.	0.433	3.79*	.
CC(=O)c1ccc(N2CCC(c3cc(-c4ccc(Cl)cc4)n[nH]3)CC2)c([N+](=O)[O-])c1	1.34	1.3	40.8*	0.0528	.	43.1*
CCc1ccc(NC(=O)c2ccc3ncsc3c2)cc1	.	0.9	13.8	.	.	71.1*
CC(C)(C)NC(=O)CN(Cc1cccs1)C(=O)c1csnn1	0.53	1	-10.0	0.384	.	30.9*
COc1cccc(NC(=O)CN(c2ccc(C)cc2)S(=O)(=O)c2c(C)nn(C)c2C)c1	-0.808	1.5	5.9	0.539	.	6.8
CC/C=C/C(=O)N1CC2(CC(c3cccc(NC(=O)COc4ccc(Cl)cc4)c3)=NO2)C[C@H]1C(N)=O (stereo partly drawn)	0.466	.	.	0.046	.	.
